The values that follow come from PubChem BioAssay (NCATS).

Results filed as inconclusive are left out. A call without a number means that no potency is given here. Activity calls are given as the source filed them. The call rests on the fitted dose curve; in most records, active means well fitted curve in the direction sought with a large enough effect; inconclusive means small, poorly fitted or top-dose-only effect, or another doubt; inactive means no such curve, though single readings can be large; an effect the other way counts as inactive or inconclusive.
Potency means the concentration at half of the fitted maximal effect.

The nature of one assay: qHTS of pediatric cancer cell lines to identify multiple opportunities for drug repurposing: Primary screen for RD cells (AID 1347104). Further: nearly all actives have a fitted effect of over 55% in size. The following applies: RD rhabdomyosarcoma viability, CellTiter-Glo luminescence, 48 h; series mostly up to 46 µM. The procedure, abridged:
(§1)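 Quantitative HTS format: each compound titrated (MIPE 11 points from 0.78 nM, NPC 8 points from 0.59 nM) onto cells plated 5 hours earlier. After 48 h at 37 degrees C, CellTiter-Glo luminescence was recorded.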
Consider `Cc1ccc2c(Br)cc(Br)c(O)c2n1`, for which the Potency is 10.6 µM (active).

As for `CO[C@H]1C=CO[C@@]2(C)Oc3c(C)c(O)c4c(O)c(c(/C=N/N5CCN(C)CC5)c(O)c4c3C2=O)NC(=O)/C(C)=C\C=C[C@H](C)[C@H](O)[C@@H](C)[C@@H](O)[C@@H](C)[C@H](OC(C)=O)[C@@H]1C`, the Potency result was “inactive”. In the case of `O=C1OC2(c3ccccc31)c1cc(Br)c(O)c(Br)c1Oc1c2cc(Br)c(O)c1Br`, the Potency entry is “inactive”.

For `Oc1c(Cl)cc(Cl)c(Cl)c1Cc1c(O)c(Cl)cc(Cl)c1Cl`, the Potency was 11.9 µM (active). In the case of `COc1ccc(C(=O)c2ccccc2O)c(O)c1`, the Potency entry was “inactive”. Same read-out and setting: then `Nc1nc(Cl)nc2c1ncn2[C@@H]1O[C@H](CO)[C@@H](O)[C@@H]1F`, with “inactive”; and `CCN(CC)CCNc1ccc(CO)c2sc3ccccc3c(=O)c12`, with 23.7 µM (active); and `CCCCCCCCCCCCCC[N+](C)(C)Cc1ccccc1`, with 21.1 µM (active).

With `CCc1nn(CCCN2CCN(c3cccc(Cl)c3)CC2)c(=O)n1CCOc1ccccc1`, the Potency entry is “inactive”. With `O[C@@H](c1cc(C(F)(F)F)nc2c(C(F)(F)F)cccc12)[C@H]1CCCCN1`, the Potency was 23.7 µM (active).

Consider `CN1CCN(CCC(=O)N2c3ccccc3Sc3ccc(C(F)(F)F)cc32)CC1`, for which the Potency was 23.7 µM (active). Take `NC(N)=NN=C(/C=C/c1ccc([N+](=O)[O-])o1)/C=C/c1ccc([N+](=O)[O-])o1`: the Potency was 0.841 µM (active). With `Oc1ccc(Cl)cc1Cc1cc(Cl)ccc1O`, the Potency was 21.1 µM (active). For the compound `C#C[C@]1(OC(C)=O)CC[C@H]2[C@@H]3CCC4=C/C(=N/O)CC[C@@H]4[C@H]3CC[C@@]21CC`, the Potency was 29.9 µM (active). As to `CCCCCN=C(N)N/N=C/c1c[nH]c2ccc(OC)cc12`, the Potency was 7.5 µM (active). `CCCCNc1ccc(C(=O)OCCOCCOCCOCCOCCOCCOCCOCCOCCOC)cc1`: the Potency entry is “inactive”. Same read-out and setting: as for `COc1ccc(C(Cl)=C(c2ccc(OC)cc2)c2ccc(OC)cc2)cc1`, the entry is “inactive”; as for `CCc1ccc(C(=O)C(C)CN2CCCCC2)cc1` (centres undefined), “inactive”; as for `CCCCc1cc2ccccc2c(OCCN(C)C)n1`, “inactive”.

Regarding `CC1(COc2ccc(CC3SC(=O)NC3=O)cc2)CCCCC1` (centres undefined), the Potency result is “inactive”.

With `C[C@H]1O[C@@H](O[C@H]2CC[C@@]3(C)[C@H](CC[C@@H]4[C@@H]3C[C@@H](O)[C@]3(C)[C@@H](C5=CC(=O)OC5)CC[C@]43O)C2)C[C@H](O)[C@@H]1O[C@H]1C[C@H](O)[C@H](O[C@H]2C[C@H](O)[C@H](O[C@@H]3O[C@H](CO)[C@@H](O)[C@H](O)[C@H]3O)[C@@H](C)O2)[C@@H](C)O1`, the Potency is 0.15 µM (active). Same read-out and setting: as for `CNCCCCOc1ccccc1Cc1ccccc1`, the figure is 23.7 µM (active); as for `C[C@]12CCC(=O)C=C1C=C[C@@H]1[C@@H]2CC[C@@]2(C)[C@H]1CC[C@@]21CCC(=O)O1`, “inactive”. The same measure, in the same setting: then `O=C(Nc1ccccc1)OCC(CN1CCCCC1)OC(=O)Nc1ccccc1` (centres undefined), with 29.9 µM (active).

The next assay in a line: qHTS of pediatric cancer cell lines to identify multiple opportunities for drug repurposing: Primary screen for MG 63 (6-TG R) cells (AID 1347105). Further: nearly all actives have a fitted effect of over 50% in size. The following applies: MG 63 (6-TG R) viability, CellTiter-Glo, 48 h; series mostly up to 46 µM. The procedure, abridged:
as §1
For `Cc1ccc2c(Br)cc(Br)c(O)c2n1`, the Potency was 13.3 µM (active). The same measure, in the same setting: then `CO[C@H]1C=CO[C@@]2(C)Oc3c(C)c(O)c4c(O)c(c(/C=N/N5CCN(C)CC5)c(O)c4c3C2=O)NC(=O)/C(C)=C\C=C[C@H](C)[C@H](O)[C@@H](C)[C@@H](O)[C@@H](C)[C@H](OC(C)=O)[C@@H]1C`, with “inactive”; and `O=C(CCCN1CC=C(n2c(=O)[nH]c3ccccc32)CC1)c1ccc(F)cc1`, with “inactive”; and `O=C1OC2(c3ccccc31)c1cc(Br)c(O)c(Br)c1Oc1c2cc(Br)c(O)c1Br`, with “inactive”. On the same count and under the same terms, then `Nc1nc(Cl)nc2c1ncn2[C@@H]1O[C@H](CO)[C@@H](O)[C@@H]1F`, with 0.841 µM (active); and `CCc1oc2ccccc2c1C(=O)c1cc(I)c(O)c(I)c1`, with “inactive”; and `CCN(CC)CCNc1ccc(CO)c2sc3ccccc3c(=O)c12`, with “inactive”. Still for that read-out and setting: then `CCc1nn(CCCN2CCN(c3cccc(Cl)c3)CC2)c(=O)n1CCOc1ccccc1`, with “inactive”; and `O[C@@H](c1cc(C(F)(F)F)nc2c(C(F)(F)F)cccc12)[C@H]1CCCCN1`, with 26.6 µM (active); and `CC[C@H](c1ccc(O)cc1)[C@@H](CC)c1ccc(O)cc1`, with 13.3 µM (active). As to `CC(C)=CCOc1ccc(/C=C/C(=O)c2ccc(OCC=C(C)C)cc2OCC(=O)O)cc1`, the Potency was 33.5 µM (active). With `CCCCCCCCNC(C)C(O)c1ccc(SC(C)C)cc1` (centres undefined), the Potency was 26.6 µM (active). The same measure, in the same setting: then `Oc1ccc(Cl)cc1Cc1cc(Cl)ccc1O`, with 16.8 µM (active); and `C#C[C@]1(OC(C)=O)CC[C@H]2[C@@H]3CCC4=C/C(=N/O)CC[C@@H]4[C@H]3CC[C@@]21CC`, with “inactive”.

Consider `COc1ccc(C(Cl)=C(c2ccc(OC)cc2)c2ccc(OC)cc2)cc1`, for which the Potency result is “inactive”.

Consider `CCc1ccc(C(=O)C(C)CN2CCCCC2)cc1` (centres undefined), for which the Potency entry was “inactive”. For the compound `CCCCc1cc2ccccc2c(OCCN(C)C)n1`, the Potency result is “inactive”. Same read-out and setting: then `CC1(COc2ccc(CC3SC(=O)NC3=O)cc2)CCCCC1` (centres undefined), with “inactive”; and `C#C[C@]1(O)CC[C@H]2[C@@H]3CCC4=Cc5oncc5C[C@]4(C)[C@H]3CC[C@@]21C`, with “inactive”; and `C[C@]12CCC(=O)C=C1C=C[C@@H]1[C@@H]2CC[C@@]2(C)[C@H]1CC[C@@]21CCC(=O)O1`, with “inactive”.
